Source: PubChem
SIAE primary = human SIAE inhibition, primary screen | Q9HAT2 | SIAE FP-Rh probe binding, fluorescence polarization | inhibition, % at 9.66 µM | 0.69% of 370,000 active;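 active means inhibition above a cutoff: mean of compounds within the control limits plus 3 SD of those, cut at about 17% in these data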;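 further: 0% = plate median of compound wells and 100% = probe without SIAE protein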
Target sequence (Q9HAT2 whole entry, looked up): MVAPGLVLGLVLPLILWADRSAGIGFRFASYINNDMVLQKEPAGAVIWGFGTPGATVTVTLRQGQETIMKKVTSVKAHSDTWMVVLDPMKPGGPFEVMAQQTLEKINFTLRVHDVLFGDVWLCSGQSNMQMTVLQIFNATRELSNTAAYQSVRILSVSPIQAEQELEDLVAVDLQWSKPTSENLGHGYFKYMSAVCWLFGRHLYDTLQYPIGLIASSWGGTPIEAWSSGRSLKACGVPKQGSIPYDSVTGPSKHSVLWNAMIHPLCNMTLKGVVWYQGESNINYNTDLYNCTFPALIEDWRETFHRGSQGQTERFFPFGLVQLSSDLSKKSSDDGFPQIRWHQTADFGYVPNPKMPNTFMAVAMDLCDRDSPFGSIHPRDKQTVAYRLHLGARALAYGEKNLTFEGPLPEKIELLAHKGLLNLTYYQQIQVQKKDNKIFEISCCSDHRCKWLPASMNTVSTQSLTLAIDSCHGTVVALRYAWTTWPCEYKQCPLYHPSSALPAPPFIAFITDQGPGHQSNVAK
PAD4 inh = blocks human protein arginine deiminase 4; Q9UM07; recombinant PAD4, RCA probe fluorescence polarization; inhibition, % at 6.36 µM; 0.41% of 330,000 active;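 active means percent inhibition above a cutoff equal to the mean of all tested compounds plus 3 SD, cut at about 15% in these data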;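 further: 0% = PAD4 with RCA probe and DMSO and 100% = probe without PAD4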
Fam108B counter = counter-screen for RBBP9 inhibitors: inhibitors of mouse Fam108B | recombinant Fam108B, FP-Rh probe fluorescence polarization | inhibition, % at 9.51 µM | 0.33% of 300,000 active;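 active means inhibition above the screen mean inhibition plus 3 SD, computed separately per campaign, cut at about 18% in these data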;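 further: inhibitors lower polarization as less probe binds the enzyme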
PRMT1 inh = inhibitors of human PRMT1 | inhibition, % at 2.79 µM | recombinant PRMT1, activity-based probe fluorescence polarization | 1.3% of 370,000 active | Q99873;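 active means inhibition above about 21% made by adding two undisclosed values, limit read from the data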
PME-1 inh = PME-1 (human) inhibition; recombinant PME-1, FP-Rh probe fluorescence polarization; AID 2130; inhibition, % at 5.9 µM; Q9Y570; 0.53% of 320,000 active;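 active means inhibition above the campaign mean of all compounds plus 3 SD, cut at about 26% in these data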;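 further: competitive labeling of PME-1 active site by serine hydrolase directed probe; 0% = PME-1 with DMSO and 100% = wells lacking PME-1 enzyme; inhibitors block probe labeling so polarization falls and inhibition rises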
TCR-CD3 inh = blocks the human TCR-CD3 interaction; TAMRA-labeled TCR probe fluorescence, biochemical; inhibition, % at 9.4 µM; 0.37% of 360,000 active; AID 651800; in the data active means inhibition above about 19%;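 further: recombinant mutant TCR 2C K166C tagged with TAMRA read by polarization; 0% = receptor in buffer alone and 100% = receptor with positive control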
Fam108b inh conf = confirmation of mouse Fam108b serine hydrolase inhibitors. shares compounds with Fam108B counter. recombinant Fam108b, FP-Rh probe fluorescence polarization. inhibition, % at 9.51 µM. 44% of 930 active;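 active means inhibition above a limit from the primary screen, the mean over all compounds plus 3 SD, cut at about 19% in these data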;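 further: 0% = median of active Fam108b wells and 100% = catalytically dead S170A mutant; inhibitors free the probe so polarization falls as inhibition rises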
Fam108b inh = inhibits mouse Fam108b in gel-based ABPP; recombinant Fam108b, fluorophosphonate probe; 44% of 260 active; inhibition, % at 20 µM; shares compounds with Fam108B counter; in the data active means inhibition above about 40%
Active calls of the source: *; · = not tested or not shown. Rows were chosen to be rich in hits. Some 2.6% of all compounds tested hit in one or more screens of this group.

SMILES | SIAE primary | PAD4 inh | Fam108B counter | PRMT1 inh | PME-1 inh | TCR-CD3 inh | Fam108b inh conf | others
N#CC1=C2SCN(Cc3ccccc3)CN2C(=O)CC1c1ccccc1F (stereo not given) | · | 4.6 | -2.8 | · | -4.4 | · | ·
Clc1ccc(C2Nc3cccc4cccc(c34)N2)cc1Cl | 5.0 | -3.7 | 23.6* | 8.7 | 15.3 | -6.1 | 21.0*
O=C(Nc1ccc(-c2csc(Nc3ccc(Cl)cc3)n2)cc1)c1cc([N+](=O)[O-])cc(C(F)(F)F)c1 | 15.0 | 0.5 | 29.4* | -3.6 | 8.5 | -4.9 | -5.2
O=c1c2c3c(sc2n(CCN2CCOCC2)c(=O)n1Cc1ccco1)CCCCC3 | -6.7 | 1.1 | 20.4* | 4.1 | -1.4 | -8.7 | 16.3
CC1(C)CC(=O)C2=C(C1)c1c(ccc3ccccc13)NC2c1cc([N+](=O)[O-])cc([N+](=O)[O-])c1O (stereo not given) | -1.3 | -0.7 | 25.6* | 7.6 | -4.5 | -7.2 | 56.8* | Fam108b inh=50.0*
Cn1c(-c2ccccc2)cc(=O)c2ccccc21 | -0.1 | 0.7 | -3.6 | 1.3 | 5.5 | 0.1 | ·
COc1ccc(C(=O)/C=C/Nc2ccc(S(=O)(=O)Nc3cccc(C(C)=O)c3)cc2)cc1 | 15.7 | -6.3 | 33.8* | -3.1 | 43.3* | 7.3 | 20.0*
COc1ccc(Nc2nc3ccccc3nc2NS(=O)(=O)c2cccs2)c(OC)c1 | 0.8 | -2.9 | 22.7* | 5.2 | -0.5 | -9.8 | 12.6
O=c1c2c3c(sc2n(CCN2CCCCC2)c(=O)n1Cc1ccco1)CCCCC3 | 5.5 | -1.1 | 21.1* | -2.8 | 0.3 | -0.7 | 28.1*
Cc1ccc(NC(=O)/C(C#N)=C(\N)C(Cl)(Cl)Cl)nc1 | · | 9.7 | 20.6* | · | -0.3 | · | 23.0*
COc1cccc(/C=N/NC(=O)c2[nH]c(C)c(C(=O)N/N=C/c3cccc(OC)c3O)c2C)c1O | -63.5 | -9.8 | 39.1* | -3.6 | 35.3* | 12.4 | 60.4*
CCn1c(SCC(=O)Nc2ccccc2-c2ccccc2)nnc1-c1cnccn1 | -2.6 | · | · | -8.9 | · | · | ·
O=C(NC(CSCc1ccccc1)C(=O)N/N=C/c1ccc(O)cc1O)c1ccc([N+](=O)[O-])cc1 (stereo not given) | 1.9 | -4.3 | 23.4* | 3.3 | 0.1 | -2.8 | -9.6
COc1ccc(-c2cc(-c3ccc(OC)c(OC)c3)n[nH]2)c(O)c1 | 5.3 | -0.1 | 19.6* | -0.2 | 11.0 | 1.9 | 6.3
Cc1ccc(SCC(=O)Nc2oc(C)c3c(C)n[nH]c(=O)c23)cc1C | -8.7 | -3.8 | · | 7.2 | 3.2 | -3.0 | ·
CN1C(=O)C[C@@](C#N)(C(=O)Nc2nc3ccc(F)cc3s2)[C@H]1c1ccccc1 | 2.1 | · | · | -1.3 | · | · | ·
COc1ccc(Cn2c(O)c(C=Nc3ccc(O)cc3)c3ccccc3c2=O)cc1 | 16.2 | 0.7 | 30.7* | 1.8 | 21.2 | 3.6 | 18.1
CCN(CC)c1nc(N)c2c(N)n(-c3ccccc3C)c(=S)c(C#N)c2c1C#N | 2.4 | -1.3 | 20.2* | 11.2 | 10.3 | 1.1 | 7.2
Cc1ccc(-c2csc3nc(C(C)C)oc(=O)c23)c(C)c1 | 2.9 | -10.2 | 66.9* | 5.7 | -1.0 | -12.3 | 66.4* | Fam108b inh=50.0*
COc1ccc(/C=C2\SC(=S)N(CC(=O)OCC(=O)Nc3cc(Cl)cc(Cl)c3)C2=O)cc1 | -7.5 | 4.7 | 26.6* | 1.6 | 1.9 | -8.3 | 77.8* | Fam108b inh=85.0*
COc1ccc(-n2c(SCc3cccc4ccccc34)nnc2-c2ccccc2)cc1 | 0.8 | · | · | -0.1 | · | · | ·
COc1ccc(O)c(-c2cc(-c3cccc(Br)c3)n[nH]2)c1 | -1.7 | -7.2 | 18.3* | 4.4 | 42.2* | -0.9 | -3.0
CC1=NN(C(N)=S)C(=O)C1N=Nc1c(Br)cc(Br)cc1Br (stereo not given) | 4.5 | 1.8 | 29.5* | 2.5 | 8.9 | -2.7 | 33.4* | Fam108b inh=35.0
O=C(NC1CCCCN(Cc2cccc(F)c2)C1=O)c1ccc2ccccc2c1 (stereo not given) | -3.6 | · | · | -2.2 | · | · | ·
COC(=O)[C@]12C[C@H](CC(=O)N3CCSCC3)C(=O)N(Cc3cccc4ccccc34)C1=C[C@H](C(C)C)O[C@@H]2C1CC1 | 3.0 | · | · | 0.9 | · | · | ·
SMILES | SIAE primary | PAD4 inh | Fam108B counter | PRMT1 inh | PME-1 inh | TCR-CD3 inh | Fam108b inh conf | others
O=C(Nc1cccc(-c2csc(Nc3ccc(Cl)cc3)n2)c1)c1cccc(C(F)(F)F)c1 | 13.5 | 0.2 | 26.8* | -0.9 | 4.2 | 1.5 | -14.3
COC(=O)c1cc(-c2ccc(OC)c(OC)c2)c(=O)n2c1CCC2 | -8.6 | · | · | 4.2 | · | · | ·
Cc1ccc(S(=O)(=O)NCCCNS(=O)(=O)c2ccc(C)cc2)cc1 | -5.4 | -2.0 | · | -0.9 | 2.3 | 8.2 | ·
COCCn1c(N)c(C(=O)OCc2ccccc2)c2nc3ccccc3nc21 | -3.3 | 5.3 | 42.2* | -3.0 | -4.4 | 2.9 | -2.1
Cc1cc(C)nc(SCC(=O)Nc2ccc(Br)cn2)n1 | 1.5 | -2.4 | 2.5 | -1.2 | -2.8 | 1.0 | ·
Cc1ccc(C(=O)NC(=S)Nc2ccc3c(c2)OCCO3)c(C)c1 | 0.0 | -6.6 | 26.4* | 0.5 | 4.7 | -1.1 | -3.7
CC(=O)O[C@@H]1CCC[C@@]2(C(=O)N(Cc3ccccc3)c3ccc(-c4c(C)noc4C)cc32)[C@H]1NC(=O)CCc1ccccc1 | -1.2 | · | · | -0.3 | · | · | ·
S=c1nc(-c2ccccc2Cl)[nH][nH]1 | 3.5 | -3.3 | -1.6 | 5.6 | 1.8 | 4.3 | ·
C[C@H]1[C@@H](c2ccccc2)OC(O)([C@H](Cc2ccccc2)NC(=O)OC(C)(C)C)CN1C (stereo not given in full) | -0.9 | · | · | 0.2 | · | · | ·
COc1cc(CNc2ccc3[nH]c(=O)[nH]c3c2)ccc1OCC(=O)NC(C)(C)C | 4.6 | -7.4 | -0.5 | 6.0 | -4.2 | 0.9 | ·
Cc1cc(=O)[nH]c(SCC(=O)Nc2ccc(F)c(F)c2)n1 | -0.6 | · | · | 3.0 | · | · | ·
C=CCNC(=O)NC[C@@]1(C(=O)OC)CC(=O)N(C)[C@@H]1c1ccccc1 | 0.0 | · | · | -4.6 | · | · | ·
CC(=O)N1CCCN(C(=O)CN2C(=O)CC(C)(C)S(=O)(=O)c3ccccc32)CC1 | -3.6 | · | · | -1.6 | · | · | ·
Cc1nc(S/C(=C/c2ccc(-c3cc(Cl)ccc3C)o2)C(=O)O)n[nH]1 | 5.7 | 0.5 | 24.9* | 0.0 | 34.2* | 2.8 | 18.3*
C/C=C\C=C/C(=O)Nc1cccc(C2=NOC3(C2)C[C@@H](C(N)=O)N(C(=O)COc2ccc(Cl)cc2)C3)c1 (stereo not given in full) | -27.3 | -1.1 | -16.4 | 12.0 | -15.5 | -4.1 | ·
COc1ccc(-c2nc(-c3cccs3)c(-c3cccs3)[nH]2)cc1O | 14.9 | -8.0 | 29.9* | -1.6 | 47.4* | 6.8 | 17.6
Oc1ccccc1C1Nc2cccc3cccc(c23)N1 | 5.2 | -5.8 | 60.1* | 6.6 | 46.2* | 2.2 | 31.2* | Fam108b inh=85.0*
CCCCC(=O)c1ccc(O)cc1 | 5.3 | 0.5 | 4.2 | -2.4 | -1.1 | 10.8 | ·
O=c1[nH]c(-c2ccc(Cl)cc2)cs1 | 0.6 | 2.6 | 8.6 | 2.6 | 1.9 | -0.3 | ·
CC(C)(C)c1ccc(-c2nnc3n2N=C(c2ccc4ccccc4c2)CS3)cc1 | -7.6 | · | · | 6.0 | · | · | ·
O=C(NCc1ccccc1)C(c1cccs1)N(C(=O)c1csnn1)C1CC1 (stereo not given) | -5.8 | -6.1 | -2.9 | -1.0 | -1.7 | 2.4 | ·
CCOC(=O)[C@@]12CN(C(=O)OC(C)(C)C)CC=C1N(Cc1ccc(OC)cc1)C(=O)[C@H]2CC(=O)NCc1cccc2ccccc12 | -0.3 | · | · | 0.5 | · | · | ·
